Assay outcomes as filed in PubChem.
HP1b binding inh = inhibitors of HP1-beta chromodomain binding to methylated histone tails; P83916; AlphaScreen HP1-beta / biotin-H3K9me3 peptide binding; Potency, µM (doses to about 114 µM), without a hit: top-dose activity change, negative = inhibition, usual class: inhibitors; 390,000 tested, 0.56% active; AID 540317; further: potency means the concentration at half of the fitted maximal effect; nearly all actives have a fitted effect of over 70% in size
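Compound inhibition of the preformed complex between 50 nM HP1-beta and 50 nM biotinylated H3K9me3 peptide was read by AlphaScreen. Buffer was PBS pH 7.4 with 0.01% Tween-20. Incubations ran 30 min at room temperature, with 10 ug/mL donor/acceptor beads.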
BAZ2B inh = blocks human BAZ2B; Q9UIF8; AlphaScreen BAZ2B-H3K14Ac peptide displacement; Potency, µM (series often up to 114 µM), for the others: at the top dose activity change, negative = inhibition, usual class: inhibitors; 360,000 tested, 4.4% active; AID 504333; further: potency means the concentration at half of the fitted maximal effect; on the % scale 0 is the no-effect control and ±100 the full control effect; nearly all actives have a fitted effect of over 60% in size
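Inhibition is scored as reduced AlphaScreen emission. The BAZ2B/b-H3(5-23)K14Ac complex (50 nM each) in PBS pH 7.4, 0.01% Tween-20 meets compound (up to 110 uM) for 30 min at RT before bead addition.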
G9a inh = inhibitors of human histone lysine methyltransferase G9a. G9a H3K9 monomethylation, AlphaScreen, 2 h. Potency, µM (top dose mostly 102 µM), without a hit: at the highest dose activity, negative = inhibition, hits mostly inhibitors. 350,000 tested, 8.8% active. AID 504332; further: potency means the concentration at half of the fitted maximal effect; on the % scale 0 is the no-effect control and ±100 the full control effect; nearly all actives have a fitted effect of over 75% in size
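Compounds were preincubated with 20 nM G9a for 15 min, after which biotinylated H3K9 peptide (500 nM) and SAM (20 uM) started a 2 h room-temperature reaction. Monomethylated product was quantified by antibody-based AlphaScreen chemiluminescence.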
Sfp PPTase inh = inhibitors of Bacillus subtilis Sfp phosphopantetheinyl transferase; Potency, µM, for inactives: largest response in the series, negative = inhibition, actives largely listed as inhibitors; Biochemical Sfp PPTase activity, qHTS; AID 1490; 310,000 tested, 3.5% active; Q9F4F7;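 further: the enzyme is Sfp with the accession as filed and its product quenches rhodamine fluorescence; potency means the concentration at half of the fitted maximal effect; 0% = enzyme reaction without inhibitor and -100% = no enzyme wells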
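Compounds were incubated with enzyme (final 15 nM) for 15 min at room temperature before substrate addition started the reaction. Fluorescence at 525 nm excitation, 598 nm emission was recorded immediately and after 30 minutes.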
JMJD2A Tudor inh = blocks the human JMJD2A Tudor domain. O75164. AlphaScreen JMJD2A-Tudor / H3K4me3 peptide binding. Potency, µM (doses to about 114 µM), for inactives: at the highest dose activity change, negative = inhibition, most hits filed as inhibitors. 390,000 tested, 4.4% active. AID 504339; further: potency means the concentration at half of the fitted maximal effect; on the % scale 0 is the no-effect control and ±100 the full control effect; nearly all actives have a fitted effect of over 50% in size
Target sequence (O75164 whole entry, looked up, the tested form may be a part): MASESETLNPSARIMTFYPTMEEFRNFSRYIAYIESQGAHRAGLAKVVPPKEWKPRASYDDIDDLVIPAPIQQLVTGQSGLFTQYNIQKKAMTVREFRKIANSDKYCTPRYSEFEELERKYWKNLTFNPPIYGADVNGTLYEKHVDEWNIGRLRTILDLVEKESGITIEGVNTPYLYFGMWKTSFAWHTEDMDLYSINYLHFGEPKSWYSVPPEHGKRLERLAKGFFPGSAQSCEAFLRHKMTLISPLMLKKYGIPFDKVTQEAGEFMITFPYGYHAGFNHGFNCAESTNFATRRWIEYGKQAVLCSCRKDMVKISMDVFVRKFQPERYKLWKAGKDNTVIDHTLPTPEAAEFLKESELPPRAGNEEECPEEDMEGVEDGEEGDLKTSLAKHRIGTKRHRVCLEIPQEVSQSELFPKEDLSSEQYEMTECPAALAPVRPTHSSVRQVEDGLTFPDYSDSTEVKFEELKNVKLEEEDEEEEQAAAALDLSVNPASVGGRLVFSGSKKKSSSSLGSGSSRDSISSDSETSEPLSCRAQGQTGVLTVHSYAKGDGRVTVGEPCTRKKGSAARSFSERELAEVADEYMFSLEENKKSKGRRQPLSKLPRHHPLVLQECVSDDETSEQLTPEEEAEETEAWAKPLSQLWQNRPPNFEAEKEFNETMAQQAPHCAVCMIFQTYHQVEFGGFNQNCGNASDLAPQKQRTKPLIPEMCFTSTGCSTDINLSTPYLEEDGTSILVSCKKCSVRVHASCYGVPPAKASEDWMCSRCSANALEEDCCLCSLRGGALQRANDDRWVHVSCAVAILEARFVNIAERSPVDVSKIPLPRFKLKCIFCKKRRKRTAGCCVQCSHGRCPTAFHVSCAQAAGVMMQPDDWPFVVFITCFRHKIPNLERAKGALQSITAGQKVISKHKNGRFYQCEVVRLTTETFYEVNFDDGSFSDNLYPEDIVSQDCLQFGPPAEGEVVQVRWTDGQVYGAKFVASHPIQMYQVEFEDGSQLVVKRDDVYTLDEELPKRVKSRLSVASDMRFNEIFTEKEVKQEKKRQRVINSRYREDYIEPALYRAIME
Sfp PPTase conf = confirmation of Bacillus subtilis Sfp PPTase inhibitors; shares compounds with Sfp PPTase inh; Sfp PPTase enzymatic assay, qHTS titration; Potency, µM (highest dose often 114 µM), for the others: top-dose activity change, negative = inhibition, usual class: inhibitors; 380 tested, 79% active;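 further: potency means the concentration at half of the fitted maximal effect; plate controls were uninhibited Sfp reaction for no effect and no enzyme control for full effect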
Sfp gel assay = Blocks Sfp PPTase activity, gel read-out. shares compounds with Sfp PPTase inh. purified Sfp, gel-based phosphopantetheinylation read-out. Potency, µM, usual class: inhibitors. 210 tested, 20% active;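 active means potency below 100 µM; inconclusive means dose-dependent response but potency above 100 µM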;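 further: band intensities scaled against SCH202676 control wells before curve fitting; potency is an IC50 for inhibitors of Sfp transfer activity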
Active calls of the source: *; i = inactive; ? = inconclusive; / = no result shown; ! = not confirmed by another sample; [ ] = dose if it differs, or a comment. Compounds with a hit are over-represented: about 12% of the library has one in this group of screens. Unless noted, the call rests on the fitted dose curve; in most records, active means well fitted curve in the direction sought with a large enough effect; inconclusive means small, poorly fitted or top-dose-only effect, or another doubt; inactive means no such curve, though single readings can be large; an effect the other way counts as inactive or inconclusive.

SMILES	HP1b binding inh	BAZ2B inh	G9a inh	Sfp PPTase inh	JMJD2A Tudor inh	Sfp PPTase conf	others
CN1CCN(C(=S)c2ccc(N(C)C)cc2)CC1	?	1%	?	-5%	-18%	/
O=S(=O)(Oc1ccc(C(=S)N2CCOCC2)cc1)c1ccc(Cl)cc1	0%	3%	/	-13%	-27%	/
O=C1NC(=NCc2ccccc2)NC1(c1ccccc1)c1ccccc1	-16%	/	/	/	-18%	/
O=C(CNC(=O)c1ccccc1)OC(C(=O)c1ccccc1)c1ccccc1 (stereo unspecified)	55%	-7%	23%[59 µM]	-1%	-4%	/
CCc1ccc(CNc2ccc(O)cc2)cc1	-86%	40µM*	?	11µM*	56µM*	37µM*	Sfp gel assay=i
c1ccc2c(C3=NNC(=NC4CCCCC4)SC3)c[nH]c2c1	-17%	?	?	-10%	?	/
COc1ccc(Cl)cc1NC(=S)N1CCN(C(=O)c2ccco2)CC1	15%	1%	/	2%	-10%	/
COc1ccc(/C=C/C(=O)Nc2ccncc2)cc1OC	33%	1%	14%	14%	-17%	/
CC(C)[C@H](NC(=O)OC(C)(C)C)c1nnc(S(=O)(=O)Cc2c(F)cccc2Cl)o1	48%	1%	?	14µM*	5%	30µM*	Sfp gel assay=?
COC(=O)C1=C[C@@H](C(=O)OC)[C@@H]2C3=C(C(=O)[C@]2(C)NC(=O)c2ccccc2)[C@H](C)[C@@H]2C(=O)NC(=O)[C@@H]2[C@@H]3C1	6%	/	/	6%	-15%	/
Cc1ccc(CSc2ncc(Cl)c(C(=O)Oc3ccc(F)cc3)n2)cc1	64%	61%	80%[59 µM]	/	13%	/
CCOC(=O)CSc1nc2sc3c(c2c(=O)[nH]1)CC(C)(CC)OC3 (stereo unspecified)	23%	4%	32µM*	4%	-7%	/
NC(=O)Cn1c(=O)n(Cc2ccco2)c(=O)c2c3c(sc21)CCCCC3	-45%	?	20µM*	10µM*	56µM*	19µM*
O=C(O)c1ccccc1C(=O)NCc1ccc(F)cc1	10%	4%	-28%	1%	-9%	/
C(=C\c1ccc2ccccc2n1)/c1ccccc1	137%	262%	195%[59 µM]	?	149%	/
CC(Oc1ccccc1)C(=O)OCc1cc(=O)n2nc(C(C)C)sc2n1 (stereo unspecified)	7%	-4%	18%[59 µM]	/	-4%	/
CN(C)CCCN1c2ccccc2CCc2ccc(Cl)cc21	26%	?	8%[21.5 µM]	56µM*!	-29%	?	Sfp gel assay=i
O=C1CCCC2=C1C1(CCSCC1)N=C(Nc1nc3ccccc3o1)N2	/	/	/	/	-13%	/
Cc1ccc(-c2nc(-c3cc4cccc(OCc5ccccc5F)c4oc3=O)no2)cc1	1%	2%	1%[59 µM]	/	-11%	/
Cc1nc(N2CCN(C)CC2)c2sc(=S)n(C)c2n1	33%	5%	-3%	5%	-4%	/
COCCCN1C(=O)c2ccc(C(=O)N3CCN(c4ccc(OC)cc4)CC3)cc2C1=O	29%	-20%	1%[59 µM]	16%	-12%	/
O=C(O)C(O)c1ccco1 (stereo unspecified)	?	8.9µM*	11µM*	45µM*	22µM*	?	Sfp gel assay=i
COc1ccc(OC)c(NC(=O)c2c(NCc3cccs3)sc3c2CCCCC3)c1	-1%	22µM*	11µM*	/	?	/
CCOC(=O)c1c(N)sc2c1CCN(Cc1ccccc1)C2	/	/	10µM*	10µM*	/	21µM*
Cc1nc(N2CCOCC2)c2nc(-c3ccccc3)n(CCN3CCCC3)c2n1	/	/	/	-2%	/	/
SMILES	HP1b binding inh	BAZ2B inh	G9a inh	Sfp PPTase inh	JMJD2A Tudor inh	Sfp PPTase conf	others
COc1ccccc1C(=O)NC(CCSC)C(=O)Nc1ccc(C)c(S(=O)(=O)N2CCOCC2)c1 (stereo unspecified)	11%	/	/	/	-33%	/
CC1CCN(c2cc(N)c(Cl)cc2[N+](=O)[O-])CC1	-17%	?	50µM*	1%	?	/
CCOc1ccc(CCNC(=O)c2cc3c(=O)[nH]c4ccc(C)cc4c3s2)cc1OCC	20%	-17%	3%[59 µM]	/	-21%	/
CN(C)CCCSc1nc2ccccc2s1	?	?	14µM*	35µM*	-33%	?
CCc1ccccc1NC(=O)c1cc(-c2ccco2)on1	14%	2%	40µM*	3%	-4%	/
CCc1c(C)nc2cc(-c3ccc(OC)c(OC)c3)nn2c1N1CCCC1	12%	3%	3%	6.3µM*	-18%	?
O=C(CN1C(=O)NC2(CCCC2)C1=O)Oc1ccc2ccc(=O)oc2c1	71%	-6%	5%[12.7 µM]	/	-14%	/
Cc1cccc(NC(=O)CS(=O)(=O)c2cn(CC(=O)N3CCOCC3)c3ccccc23)c1	43%	/	?	16%	-3%	/
O=C(CSc1nnc(-c2ccncc2)n1Cc1ccco1)OC1CCCCC1	23%	-31%	-39%[12.7 µM]	14µM*	-10%	53µM*	Sfp gel assay=i
N#C/C(=C/c1ccc(N2CCCCCC2)o1)c1cccc(F)c1	?	?	?	0.56µM*	40µM*	21µM*	Sfp gel assay=?
Cc1ccc(CN2CCN(c3ncccn3)CC2)o1	13%	0%	?	-3%	-21%	/
C=Cc1cc2c(s1)c1cnn(Cc3ccccc3F)c(=O)c1n2C	/	/	/	/	-16%	/
CC(C)c1nc2ccc(C(=O)NCCCN3CCN(c4cccc(Cl)c4)CC3)cc2o1	5%[57 µM]	-32%	-36%[59 µM]	/	-33%	/
O=C(Nc1ccccc1)Oc1ccc[nH]c1=O	-3%	?	?	6.3µM*	-17%	21µM*	Sfp gel assay=i
COC(=O)c1ccc(NC(=S)Nc2ccccc2)cc1	26%	2%	-50%[59 µM]	3%	-17%	/
CN(CCCN1c2ccccc2CCc2ccccc21)CC(=O)c1ccc(Cl)cc1	/	/	?	50µM*	/	37µM*	Sfp gel assay=i
CC(C)Cn1cc(NC(=O)NCc2ccc(Cl)cc2)c2ccccc2c1=O	32%	3%[57.1 µM]	?	/	40µM*	/
O=C(CNC(=O)c1ccco1)Nc1ccc2c(c1)OCCO2	14%	5%	15%[0.501 µM]	/	-26%	/
COCCn1c(C)cc(C(=O)CSc2n[nH]c(N)n2)c1C	10%	-31%	?	25µM*	-16%	/
Cc1ccc(-c2cc(C(=O)N3CCN(c4ncccn4)CC3)c3cc(Br)ccc3n2)o1	?	?	?	7.9µM*	35µM*	4.7µM*
Cc1ccc(CNC(=O)c2ccc(S(=O)(=O)N3CCCCC3)cc2)cc1	22%	5%	-6%	/	-21%	/
Cc1ccccc1Cn1c(=O)n(CCc2ccccc2)c(=O)c2sc3ccccc3c21	17%	-34%	-8%[59 µM]	/	-6%	/
